Here are results for one compound from ChEMBL document CHEMBL2218924, “A broad activity screen in support of a chemogenomic map for kinase signalling research and drug discovery” (Biochem J, 2013).

Usually residual activity stands for the signal under treatment as a percentage of the control signal.

The target in assay [1] is T1, Serine/threonine-protein kinase TBK1 (Homo sapiens) (UniProt Q9UHD2).
T1 sequence (whole entry): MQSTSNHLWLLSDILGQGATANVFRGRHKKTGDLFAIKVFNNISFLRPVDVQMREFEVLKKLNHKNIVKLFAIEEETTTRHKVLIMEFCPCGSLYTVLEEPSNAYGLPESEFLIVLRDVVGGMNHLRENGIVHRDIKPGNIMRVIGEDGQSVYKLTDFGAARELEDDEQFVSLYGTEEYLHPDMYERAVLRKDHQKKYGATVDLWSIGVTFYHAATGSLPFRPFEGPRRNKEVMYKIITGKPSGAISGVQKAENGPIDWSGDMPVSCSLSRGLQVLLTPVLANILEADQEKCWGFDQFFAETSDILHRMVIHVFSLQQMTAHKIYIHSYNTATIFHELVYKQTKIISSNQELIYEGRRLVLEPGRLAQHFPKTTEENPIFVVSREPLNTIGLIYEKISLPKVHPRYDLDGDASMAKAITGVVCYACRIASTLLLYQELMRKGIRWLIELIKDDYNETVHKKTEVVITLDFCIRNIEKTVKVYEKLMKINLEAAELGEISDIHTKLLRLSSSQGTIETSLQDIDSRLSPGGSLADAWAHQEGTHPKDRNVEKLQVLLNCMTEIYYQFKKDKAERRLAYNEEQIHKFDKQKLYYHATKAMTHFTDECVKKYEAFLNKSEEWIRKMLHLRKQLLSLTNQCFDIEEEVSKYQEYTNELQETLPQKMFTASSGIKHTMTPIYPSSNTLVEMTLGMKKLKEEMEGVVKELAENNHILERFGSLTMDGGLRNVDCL
The settings on record: at 10 µM.

Assay [2] deals with T2, TGF-beta receptor type-1 (Homo sapiens) (UniProt P36897).
T2 sequence (whole entry): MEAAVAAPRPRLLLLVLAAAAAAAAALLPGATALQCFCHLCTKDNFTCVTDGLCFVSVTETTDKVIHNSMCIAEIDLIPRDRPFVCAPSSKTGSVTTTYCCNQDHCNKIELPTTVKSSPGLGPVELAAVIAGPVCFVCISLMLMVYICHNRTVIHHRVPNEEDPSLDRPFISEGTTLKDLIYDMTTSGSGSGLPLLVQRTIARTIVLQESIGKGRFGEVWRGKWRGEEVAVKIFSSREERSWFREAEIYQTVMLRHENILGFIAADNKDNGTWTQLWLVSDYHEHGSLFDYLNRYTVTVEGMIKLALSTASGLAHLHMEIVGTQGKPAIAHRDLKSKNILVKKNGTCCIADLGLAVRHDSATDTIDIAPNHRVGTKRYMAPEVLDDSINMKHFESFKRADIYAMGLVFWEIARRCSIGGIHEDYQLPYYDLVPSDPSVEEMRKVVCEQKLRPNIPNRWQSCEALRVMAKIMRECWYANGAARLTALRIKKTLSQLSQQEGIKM
The settings on record: at 1 µM.

Assay [3] deals with T2, TGF-beta receptor type-1 (Homo sapiens). The settings on record: at 10 µM.
The target in assay [4] is Insulin-like growth factor 1 receptor (Homo sapiens) (UniProt P08069). The settings on record: at 1 µM.
Chain of Insulin-like growth factor 1 receptor (Homo sapiens) (P08069 31-736 limits assumed): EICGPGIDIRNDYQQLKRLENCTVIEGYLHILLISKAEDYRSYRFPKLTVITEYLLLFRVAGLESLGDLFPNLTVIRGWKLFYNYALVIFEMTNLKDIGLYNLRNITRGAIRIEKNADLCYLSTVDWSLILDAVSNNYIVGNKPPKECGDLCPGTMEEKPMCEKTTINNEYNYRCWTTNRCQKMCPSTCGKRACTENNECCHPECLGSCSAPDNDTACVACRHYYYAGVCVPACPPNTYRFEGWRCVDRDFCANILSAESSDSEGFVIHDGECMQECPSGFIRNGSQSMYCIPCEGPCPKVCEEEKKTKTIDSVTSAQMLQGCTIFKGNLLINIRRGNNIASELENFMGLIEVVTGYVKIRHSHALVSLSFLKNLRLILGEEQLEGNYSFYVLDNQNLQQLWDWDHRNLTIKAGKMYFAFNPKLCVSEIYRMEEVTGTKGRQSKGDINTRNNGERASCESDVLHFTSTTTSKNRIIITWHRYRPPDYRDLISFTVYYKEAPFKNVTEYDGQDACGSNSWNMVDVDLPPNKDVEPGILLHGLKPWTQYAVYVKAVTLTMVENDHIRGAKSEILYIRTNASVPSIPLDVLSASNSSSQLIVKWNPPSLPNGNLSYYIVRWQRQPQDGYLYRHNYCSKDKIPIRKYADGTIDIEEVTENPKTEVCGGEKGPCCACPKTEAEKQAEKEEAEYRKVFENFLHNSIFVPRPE
Chain of Insulin-like growth factor 1 receptor (Homo sapiens) (P08069 741-1367 limits assumed): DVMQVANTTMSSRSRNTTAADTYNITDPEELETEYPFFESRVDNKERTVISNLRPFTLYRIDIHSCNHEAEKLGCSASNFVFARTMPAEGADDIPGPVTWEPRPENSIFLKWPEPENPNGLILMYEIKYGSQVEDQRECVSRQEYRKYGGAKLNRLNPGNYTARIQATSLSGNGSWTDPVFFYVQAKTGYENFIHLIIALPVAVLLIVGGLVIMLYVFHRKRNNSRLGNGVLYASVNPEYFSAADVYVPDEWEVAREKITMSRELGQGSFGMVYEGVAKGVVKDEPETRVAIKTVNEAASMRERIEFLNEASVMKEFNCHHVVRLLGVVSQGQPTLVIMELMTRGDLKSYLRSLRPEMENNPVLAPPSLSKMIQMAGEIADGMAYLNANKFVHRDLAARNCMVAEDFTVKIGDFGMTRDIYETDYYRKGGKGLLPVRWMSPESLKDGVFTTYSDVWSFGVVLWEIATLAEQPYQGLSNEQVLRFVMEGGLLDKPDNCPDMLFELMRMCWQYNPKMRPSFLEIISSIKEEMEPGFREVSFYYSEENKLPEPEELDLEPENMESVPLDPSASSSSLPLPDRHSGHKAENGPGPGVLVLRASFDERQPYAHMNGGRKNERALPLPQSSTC
The target is the same in assay [5]. The settings on record: at 10 µM.
Assay [6] concerns the target T3, Inhibitor of nuclear factor kappa-B kinase subunit alpha (Homo sapiens) (UniProt O15111).
T3 sequence (whole entry): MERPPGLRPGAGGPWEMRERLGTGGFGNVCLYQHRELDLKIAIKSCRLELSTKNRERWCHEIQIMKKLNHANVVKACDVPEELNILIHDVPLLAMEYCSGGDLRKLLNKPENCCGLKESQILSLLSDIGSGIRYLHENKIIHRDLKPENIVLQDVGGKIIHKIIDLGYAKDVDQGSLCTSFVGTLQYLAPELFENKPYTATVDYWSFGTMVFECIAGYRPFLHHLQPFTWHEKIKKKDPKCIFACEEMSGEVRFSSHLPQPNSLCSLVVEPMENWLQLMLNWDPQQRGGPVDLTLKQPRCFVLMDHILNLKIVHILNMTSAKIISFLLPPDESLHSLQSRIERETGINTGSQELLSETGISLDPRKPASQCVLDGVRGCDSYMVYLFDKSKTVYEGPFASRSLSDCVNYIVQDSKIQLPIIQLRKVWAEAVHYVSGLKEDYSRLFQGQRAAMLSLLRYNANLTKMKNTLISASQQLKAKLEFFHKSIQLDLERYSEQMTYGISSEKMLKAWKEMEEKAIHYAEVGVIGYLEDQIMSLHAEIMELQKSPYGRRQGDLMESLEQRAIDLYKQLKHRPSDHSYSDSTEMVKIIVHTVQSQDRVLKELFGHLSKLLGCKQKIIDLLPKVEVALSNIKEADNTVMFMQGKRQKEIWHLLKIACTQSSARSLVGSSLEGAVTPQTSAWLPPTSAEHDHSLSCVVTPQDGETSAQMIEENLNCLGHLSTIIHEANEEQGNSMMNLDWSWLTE
The settings on record: at 1 µM.

Assay [7] addresses T3, Inhibitor of nuclear factor kappa-B kinase subunit alpha (Homo sapiens). The note with it: at 10 µM.
Assay [8] deals with T4, Inhibitor of nuclear factor kappa-B kinase subunit beta (Homo sapiens) (UniProt O14920).
T4 sequence (whole entry): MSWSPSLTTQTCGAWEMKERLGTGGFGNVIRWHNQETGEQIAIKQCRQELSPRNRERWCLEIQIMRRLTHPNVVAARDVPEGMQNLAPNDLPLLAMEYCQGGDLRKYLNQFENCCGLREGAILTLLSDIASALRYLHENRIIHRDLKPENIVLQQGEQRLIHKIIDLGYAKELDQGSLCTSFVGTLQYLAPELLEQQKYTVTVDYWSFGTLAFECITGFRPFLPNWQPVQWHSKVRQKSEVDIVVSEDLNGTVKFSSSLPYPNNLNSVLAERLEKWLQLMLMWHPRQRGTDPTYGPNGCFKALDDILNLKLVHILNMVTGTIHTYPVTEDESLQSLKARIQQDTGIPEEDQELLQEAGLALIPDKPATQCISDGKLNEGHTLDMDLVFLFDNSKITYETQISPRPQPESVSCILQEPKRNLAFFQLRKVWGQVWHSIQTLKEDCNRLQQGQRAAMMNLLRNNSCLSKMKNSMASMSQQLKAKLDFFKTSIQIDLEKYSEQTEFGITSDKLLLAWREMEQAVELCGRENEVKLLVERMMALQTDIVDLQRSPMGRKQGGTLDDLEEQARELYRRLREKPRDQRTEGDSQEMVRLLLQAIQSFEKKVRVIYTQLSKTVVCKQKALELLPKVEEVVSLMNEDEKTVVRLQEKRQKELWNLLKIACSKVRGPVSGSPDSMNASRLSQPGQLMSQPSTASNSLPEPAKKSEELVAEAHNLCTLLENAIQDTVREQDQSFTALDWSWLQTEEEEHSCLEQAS
The note with it: at 1 µM.

For assay [9], the target named is T4, Inhibitor of nuclear factor kappa-B kinase subunit beta (Homo sapiens). The note with it: at 10 µM.
For assay [10], the target named is Insulin receptor (Homo sapiens) (UniProt P06213). The note with it: at 1 µM.
Chain of Insulin receptor (Homo sapiens) (P06213 28-758 limits assumed): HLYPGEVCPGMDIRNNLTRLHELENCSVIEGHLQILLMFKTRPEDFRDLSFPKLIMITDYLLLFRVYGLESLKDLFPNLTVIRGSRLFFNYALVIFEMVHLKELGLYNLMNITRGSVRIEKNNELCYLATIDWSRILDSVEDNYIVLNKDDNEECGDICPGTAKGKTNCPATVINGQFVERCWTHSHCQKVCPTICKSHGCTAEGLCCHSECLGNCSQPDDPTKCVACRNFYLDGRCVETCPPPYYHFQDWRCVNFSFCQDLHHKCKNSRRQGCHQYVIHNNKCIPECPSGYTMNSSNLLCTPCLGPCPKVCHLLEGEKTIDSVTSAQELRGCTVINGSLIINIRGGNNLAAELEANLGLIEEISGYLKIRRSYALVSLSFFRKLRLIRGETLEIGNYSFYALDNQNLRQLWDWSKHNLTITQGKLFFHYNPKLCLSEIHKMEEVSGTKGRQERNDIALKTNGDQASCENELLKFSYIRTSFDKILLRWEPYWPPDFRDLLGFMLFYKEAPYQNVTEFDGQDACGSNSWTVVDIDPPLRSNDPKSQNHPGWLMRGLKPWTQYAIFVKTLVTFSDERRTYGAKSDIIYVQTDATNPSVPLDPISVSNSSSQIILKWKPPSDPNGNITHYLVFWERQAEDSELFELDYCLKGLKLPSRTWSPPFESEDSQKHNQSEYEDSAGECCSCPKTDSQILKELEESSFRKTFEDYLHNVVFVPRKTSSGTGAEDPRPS
Chain of Insulin receptor (Homo sapiens) (P06213 763-1382 limits assumed): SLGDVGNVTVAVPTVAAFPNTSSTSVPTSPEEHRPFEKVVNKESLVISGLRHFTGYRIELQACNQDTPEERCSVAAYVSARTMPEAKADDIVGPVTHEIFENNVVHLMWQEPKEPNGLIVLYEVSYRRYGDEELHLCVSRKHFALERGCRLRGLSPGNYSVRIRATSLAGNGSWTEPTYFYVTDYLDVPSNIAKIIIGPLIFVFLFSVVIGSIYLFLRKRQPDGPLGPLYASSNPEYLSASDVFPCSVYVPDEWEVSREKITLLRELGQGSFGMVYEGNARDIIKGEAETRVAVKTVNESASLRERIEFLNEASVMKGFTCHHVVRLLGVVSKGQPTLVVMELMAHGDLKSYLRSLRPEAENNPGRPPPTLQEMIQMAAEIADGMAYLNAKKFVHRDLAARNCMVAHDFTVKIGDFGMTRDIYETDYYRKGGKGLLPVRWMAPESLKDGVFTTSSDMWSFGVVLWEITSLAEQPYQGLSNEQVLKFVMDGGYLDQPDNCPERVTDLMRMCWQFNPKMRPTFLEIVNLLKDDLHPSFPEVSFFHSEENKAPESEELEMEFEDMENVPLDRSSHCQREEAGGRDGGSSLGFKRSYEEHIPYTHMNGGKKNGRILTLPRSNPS

For the compound `CCN(CC)CCCCN1c2ccccc2Oc2ccc(Cl)cc21`, the residual activity was 82% in assay [1]; 84% in assay [2]; 105% in [3]; 107% in assay [4]; 104% in [5]; 97% in assay [6]. Further, the residual activity in [7] is 102%; in assay [8] it was 112%; in assay [9], 105%; in assay [10], 114%.
